ELG1 repair inh – inhibitors of ELG1-dependent DNA repair in HEK293T cells; HEK293T ELG1-luciferase reporter, luminescence, 16 h; DNA damage induced by 5-fluorouridine; Potency, µM (top dose mostly 46.1 µM), hits mostly inhibitors; hit rate 2.3% among 330,000; also: nearly all actives have a fitted effect of over 55% in size
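Step one: seed 2,000 cells per well. Step two: pin-transfer compound or DMSO alongside 5-fluorouridine. Step three: incubate 16 hr, 37 °C, 5% CO2. Step four: add ONE-Glo, wait 30 min, read luminescence.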
NPC1 promoter act – activators of NPC1 promoter; Huh7 NPC1 promoter luciferase reporter, 24 h; Potency, µM (top dose mostly 9.22 µM), most hits filed as activators; hit rate 2.4% among 320,000; AID 485313; also: nearly all actives have a fitted effect of over 60% in size
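Luminescence from an NPC1 promoter-driven luciferase reporter in stably transfected Huh7 cells was measured after 24 h compound treatment at 37 °C, followed by 10 min ambient incubation with luciferase detection reagent.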
ELG1 genotox – genotoxicity induction in ELG1-luciferase HEK293T cells | HEK293T ELG1-luciferase reporter, luminescence, 16 h | AID 504466 | Potency, µM (top dose mostly 46 µM), actives largely listed as activators | hit rate 1.3% among 330,000; also: nearly all actives have a fitted effect of over 60% in size
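HEK293T cells expressing luciferase-tagged ELG1 were exposed to compound or DMSO vehicle for 16 hr at 37 °C and 5% CO2. Luciferase activity was then measured with ONE-Glo after 30 min at room temperature.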
FLuc modulator – firefly luciferase modulation, counter-screen for miR-21 project; P08659; purified FLuc, Km substrates, luminescence inhibition; Potency, µM (doses to about 57.5 µM), actives largely listed as inhibitors; hit rate 6.9% among 360,000; also: nearly all actives have a fitted effect of over 55% in size
Target sequence (P08659 whole entry, looked up): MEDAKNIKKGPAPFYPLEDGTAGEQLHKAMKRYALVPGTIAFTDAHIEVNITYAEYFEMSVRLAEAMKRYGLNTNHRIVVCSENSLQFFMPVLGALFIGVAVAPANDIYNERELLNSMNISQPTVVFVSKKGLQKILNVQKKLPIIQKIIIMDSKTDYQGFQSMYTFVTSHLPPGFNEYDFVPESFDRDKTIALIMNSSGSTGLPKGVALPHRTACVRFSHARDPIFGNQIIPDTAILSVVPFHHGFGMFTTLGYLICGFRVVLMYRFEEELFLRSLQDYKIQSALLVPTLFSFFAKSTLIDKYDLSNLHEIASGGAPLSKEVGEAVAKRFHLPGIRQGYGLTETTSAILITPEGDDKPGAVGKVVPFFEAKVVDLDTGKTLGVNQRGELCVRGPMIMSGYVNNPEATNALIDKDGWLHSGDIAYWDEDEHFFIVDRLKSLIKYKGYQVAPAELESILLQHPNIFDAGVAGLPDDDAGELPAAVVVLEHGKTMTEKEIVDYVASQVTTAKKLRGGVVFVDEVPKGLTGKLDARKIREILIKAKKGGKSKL
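Purified P. pyralis luciferase (10nM final) with 10uM D-luciferin and 10uM ATP (Km levels) in 50mM Tris acetate pH 7.5, 10mM Mg acetate, 0.01% Tween-20, 0.05% BSA; qHTS 6-point titration, ~60 µM downward; luminescence read.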
Rab9 prom act – activates the Rab9 promoter | Potency, µM (series often up to 9.22 µM), most hits filed as activators | Huh7 Rab9 promoter-luciferase reporter, luminescence, 24 h | AID 485297 | hit rate 2.8% among 320,000; also: nearly all actives have a fitted effect of over 60% in size
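Cell-based reporter: Huh7 stable for Rab9 promoter-driven luciferase, plated in reduced-serum medium with 10% FBS at 1500 cells/well, compound-treated 24 h at 37 °C, luminescence read after 10 min reagent.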
SMN2 splice up – increases expression of the SMN2 splice variant. HEK293 SMN2-luciferase splicing reporter, luminescence, 30-36 h. Potency, µM (titrated, usually from 46.1 µM), actives largely listed as activators. hit rate 2.8% among 210,000; also: nearly all actives have a fitted effect of over 55% in size
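HEK293 cells carry an SMN2 minigene-luciferase reporter in which exon 7 inclusion puts luciferase in frame. Cells were seeded at 2000 cells/well, attached for 10-12 hours, then exposed to compounds for 30-36 hours at 37C before ONE-Glo luminescence.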
Hits are given with their value; - = inactive; ? = inconclusive; . = no result shown; [ ] = remark or other dose. Rows were chosen to be rich in hits. Some 9.2% of all compounds tested hit in one or more screens of this group. Calls follow the shape of the dose curve; as a rule, active = well fitted curve in the direction sought with a large enough effect; inconclusive = small, poorly fitted or top-dose-only effect, or another doubt; inactive = no such curve, though single readings can be large; an effect the other way counts as inactive or inconclusive.

SMILES | ELG1 repair inh | NPC1 promoter act | ELG1 genotox | FLuc modulator | Rab9 prom act | SMN2 splice up
Cc1ccc(-c2nnc(NC(=O)c3ccco3)s2)cc1 | ? | 2.2µM | 4.6µM | 1.5µM | 2.2µM | .
COc1cc(C=O)ccc1OCCCCOc1ccccc1[N+](=O)[O-] | - | - | - | - | - | -
Cc1cccc(NC(=O)Cn2c(=O)n(CCCCCC(=O)NCc3ccc4c(c3)OCO4)c(=O)c3sccc32)c1 | . | . | . | - | . | -
Cc1ccc(S(=O)(=O)N(C)C)cc1NC(=S)N(C)C1CCN(C)CC1 | - | - | - | - | - | .
O=C(NCc1ccccc1)c1ccc(OCC2CCCO2)cc1 (centres undefined) | ? | - | - | ? | - | -
CCOC(=O)c1c(C)oc2nc(C)nc(NCc3cccc(Cl)c3)c12 | . | . | . | - | . | .
Cc1ccc2oc3c(c(=O)c2c1)C(c1cccc(Cl)c1)N(CCCN1CCOCC1)C3=O (centres undefined) | 10µM | - | - | - | - | -
COc1ccc(-n2nc(C(=O)NCC(=O)NC(C)C)c3ccccc3c2=O)cc1Cl | ? | - | - | - | - | .
CC(C)(C)c1ccc(C(=O)NNC(=O)CCC(=O)Nc2ccccc2)cc1 | - | - | - | 3.38µM | - | .
Cc1ccccc1N(C(=O)c1csnn1)C(C(=O)NC1CCCC1)c1ccncc1 (centres undefined) | - | - | - | - | - | .
COC(=O)c1ccc(-n2nnnc2SCC(=O)Nc2cc(OC)ccc2OC)cc1 | - | - | - | - | - | -
Nc1ccccc1N=Nc1ccccc1N | ? | 1.58µM | ? | 5.36µM | 1.58µM | .
COc1ccc(CCNC(=O)C2CCCN(c3nc4ccccc4s3)C2)cc1OC (centres undefined) | 18µM | - | - | - | - | .
Oc1cc2c(cc1O)[C@@H]1c3ccc(O)c(O)c3OC[C@]1(O)C2 | . | . | . | . | . | -
CCCc1ccc2oc(C(=O)N(Cc3ccncc3)CC3CCCO3)c(C)c2c1 (centres undefined) | ? | - | - | - | - | .
CC1CCN(C(=O)CN2CCSc3ccc(S(=O)(=O)N(C)C)cc32)CC1 | . | . | . | - | . | .
CCn1c(C(=O)NCc2ccc(F)cc2)cc2oc3ccccc3c21 | . | . | . | - | . | ?
COC(=O)c1c(NC(=O)CN2CCC3(O)CCCCC3C2c2cc(OC)ccc2OC)sc(C)c1C (centres undefined) | 9.2µM | - | - | - | - | -
COc1ccc(Br)cc1/C=C/c1ccc2cccc(O)c2n1 | - | - | - | ? | - | .
CCCCN(CCCC)C(=O)CN(C)S(=O)(=O)c1ccc2c(c1)c(=O)n(C)c(=O)n2C | . | . | . | - | . | -
CC(=O)c1cccc(Nc2nc(-c3sc(C)nc3C)cs2)c1 | 16µM | - | - | ? | - | .
COc1ccc2nc(NC(=O)c3ccccc3[N+](=O)[O-])sc2c1 | - | - | - | ? | ? | .
COc1cccc(-c2cn3nc(C)c(C)nc3n2)c1 | ? | 2µM | ? | 11µM | 2.8µM | 13µM
COc1ccc(C(=O)NNC(=O)CCC(=O)Nc2cc(C)on2)cc1 | - | - | - | ? | - | -
Nc1cc(-c2nc3ncccc3o2)ccc1Cl | ? | ? | ? | 19µM | 4µM | 10µM
SMILES | ELG1 repair inh | NPC1 promoter act | ELG1 genotox | FLuc modulator | Rab9 prom act | SMN2 splice up
CCOC(=O)c1sc(Nc2nc(OC)cc(OC)n2)nc1C | 25.9µM | - | - | - | - | .
CCOC(=O)C1(Cc2ccccc2C)CCCN(C(=O)c2ccccn2)C1 (centres undefined) | ? | - | - | ? | - | .
COc1cccc(-n2cc(C(=O)Nc3cc(OC)c(OC)c(OC)c3)c3ccccc3c2=O)c1 | . | . | . | - | . | .
COc1ccc(C(=O)Oc2cc(-c3ccc(OC)c(OC)c3)cc(=O)c3c(C)oc(C)c23)cc1 | . | . | . | - | . | .
O=C(Nc1ccc2c(c1)OCCO2)c1ccc(Br)o1 | ? | 1.3µM | ? | 2.1µM | 1.6µM | 14µM
Cc1cc(S(=O)(=O)Nc2ccc3[nH]c(=O)sc3c2)ccc1F | . | . | . | - | . | .
O=C(Nc1ncc(Cc2cccc(Cl)c2Cl)s1)C1CCCO1 (centres undefined) | ? | ? | 16.4µM | 10.7µM | 3.55µM | 15.8µM
Cc1cccc(-n2nnnc2SCC(=O)c2cc(C)n(Cc3ccco3)c2C)c1 | - | - | - | - | - | -
c1nc(N2CCC3(CC2)OCCO3)c2c3c(sc2n1)CCCC3 | - | - | - | - | - | -
COc1ccccc1NC(=O)C1=C(C)Nc2c(C(=O)Nc3ccc(C)cc3)cnn2C1c1cccc(OC)c1OC (centres undefined) | . | . | . | - | . | .
CCOc1cc(/C=C/C(=O)OCC(=O)NCC2CCCO2)cc(Cl)c1OC (centres undefined) | - | . | - | . | . | .
CCCCOC(=O)Nc1ccc(C)c(Cl)c1 | ? | 3.5µM | ? | 6.7µM | 2.8µM | ?
COc1ccc(-n2c(SCC(=O)Nc3nccs3)nnc2-c2ccoc2C)cc1 | 21µM | - | - | - | - | -
COc1ncccc1-c1nnn(-c2ccccc2)n1 | ? | 1.8µM | 8.2µM | 3.4µM | 0.71µM | .
CC(C)Oc1ccc(C(=O)OC(C)C(=O)Nc2nc(-c3cccc([N+](=O)[O-])c3)cs2)cc1 (centres undefined) | 16µM | - | - | - | - | -
COc1cc(/C=N/NC(=O)c2ccccc2)ccc1O | ? | - | ? | ? | - | -
O=C(CCS(=O)(=O)c1cc(Br)cc2c1N(C(=O)C1CC1)CC2)Nc1ccc(F)cc1 | . | . | . | - | . | -
COCC1CCN(C(=O)c2cc(COc3cc(C)c(Cl)c(C)c3)on2)C1 (centres undefined) | ? | ? | -[9.26 µM] | 16.9µM | 4.47µM | .
CCOc1ccc(N2C(=O)CC(SCCN)C2=O)cc1 (centres undefined) | ? | 1.4µM | ? | 17µM | 2.2µM | 11µM
CC(C)(C)C(=O)NC(=S)Nc1ccccn1 | ? | - | - | - | - | -
CCOC(=O)c1ccccc1N/C=C/C(=O)c1cccs1 | - | - | - | ? | ? | .
O=C(NCCOc1ccccc1)c1ccccc1Cl | ? | 0.631µM | 4.61µM | 8.49µM | 0.447µM | .
CCN1C(=O)c2cccc3c(S(=O)(=O)Nc4nc(C)cs4)ccc1c23 | ? | - | ? | - | - | 13µM
Cc1ccc2nc(NC(=O)CSCC(=O)OCC(=O)c3ccc(Br)cc3)sc2c1 | - | - | - | ? | - | -
CSc1ncccc1C(=O)OCC(=O)c1ccc(Br)s1 | - | - | - | 12µM | - | -
CSc1nc(N)n2nc(C(C)(C)C)cc2n1 | ? | - | - | 17µM | - | .
CCN(Cc1ccccc1)C(=O)Cn1c(=O)n(-c2cccc(C)c2)c(=O)c2c1c1cc(OC)ccc1n2C | . | . | . | - | . | -
